Reference: PubChem BioAssay (Tox21)
Inconclusive results are not listed. Activity calls are given as the source filed them. Unless noted, calls follow the shape of the dose curve; as a rule, active = well fitted curve in the direction sought with a large enough effect in the repeat runs; inconclusive = weak or mixed curves; inactive = no such curve, though single readings can be large; an effect the other way counts as inactive or inconclusive.

Legend:
[1] = molecular target: Thyrotropin receptor (Homo sapiens) (UniProt P16473); experiment: qHTS assay to identify small molecule agonists of the thyroid stimulating hormone receptor (TSHR) signaling pathway (AID 1224843; calls by dose curve; also: nearly all actives have a fitted effect of over 45% in size)
How it was run: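 HEK293/TSHR, 800 cells/well; cpd 30 min RT; add cAMP-d2 + anti-cAMP-cryptate, 1 h RT; fluorescence read on plate reader. 15-pt titration, n=3.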

[2] = qHTS assay to identify small molecule agonists of the hypoxia (HIF-1) signaling pathway - cell viability counter screen (AID 1224844; calls by dose curve; also: nearly all actives have a fitted effect of over 50% in size; also: potency is read from the fitted curve at half-maximal effect)
How it was run: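 Cytotoxicity was measured in parallel with the HRE-driven beta-lactamase readout: after 17 hrs of compound exposure at 37C, HRE-bla ME-180 cells received CellTiter-Glo and luminescence was recorded 30 min later.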

[3] = qHTS assay to identify small molecule agonists of H2AX - cell viability counter screen (AID 1224847; calls by dose curve;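 also: wild-type CHO-K1 cells; top concentration of the series differs between compounds; nearly all actives have a fitted effect of over 30% in size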)
How it was run: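 For this counter screen, overnight-attached CHO-K1 cells received test compounds (15 concentrations, 0.76% DMSO final); 3 hr later at 37C, CellTiter-Glo reagent was added and luminescence recorded after 30 min at room temperature.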

[4] = qHTS assay to identify small molecule antagonists of the estrogen related receptor (ERR) signaling pathway from Tox21 library (AID 1224848); also: nearly all actives have a fitted effect of over 50% in size; also: potency is read from the fitted curve at half-maximal effect
How it was run: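 Compounds dissolved in DMSO are pin-transferred onto ERR reporter cells (2,000 per well) that have settled for 6 h at 37 C. Plates then incubate 18 h at 37 C before ONE-Glo luciferase reagent and a luminescence read 30 min later.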

[5] = qHTS assay to identify small molecule agonists of the estrogen related receptor (ERR) signaling pathway from Tox21 library (AID 1224849; calls by dose curve; also: nearly all actives have a fitted effect of over 15% in size); conditions: ERR reporter cell line, ONE-Glo luciferase, 18 h; at 92.4 µM (top of the series) unless noted
How it was run: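 Cells carrying the ERR reporter were plated and allowed to settle for 6 h, exposed to library compounds for 18 h at 37 C, then lysed with ONE-Glo and luminescence measured.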

[6] = qHTS RealTime-Glo MT Cell Viability Assay in HepG2 cells - 24 hour (AID 1224867); also: nearly all actives have a fitted effect of over 50% in size
How it was run: (§1)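 Luminescence read-out: viable HepG2 cells reduce a prosubstrate to a NanoLuc substrate, giving a signal proportional to live cell number. Reads taken at 0, 8, 16, 24, 32 and 40 h of compound exposure at 37 C.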

[7] = qHTS RealTime-Glo MT Cell Viability Assay in HEK293 cells - 32 hour (AID 1224868); also: nearly all actives have a fitted effect of over 50% in size; also: potency is read from the fitted curve at half-maximal effect
How it was run: (§2)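 Nonlytic real-time viability readout: viable cells convert prosubstrate to NanoLuc substrate, giving luminescence proportional to live cell number. HEK293, 600 cells/well, compound added after 5 h, continuous culture at 37 C.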

[8] = A CellTox Green Cytotoxicity Assay to monitor cytotoxicity in HEK293 cells - 0 hour (AID 1224869); also: nearly all actives have a fitted effect of over 50% in size
How it was run: (§3)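 Cells (HEK293, 600/well) and dye reagent are dispensed together. After 5 h at 37 C, 23 nL compound is pinned in. Plates stay at 37 C for 40 h with fluorescence read at 0h, 8h, 16h, 24h, 32h and 40h.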

[9] = qHTS RealTime-Glo MT Cell Viability Assay in HepG2 cells - 40 hour (AID 1224870); also: nearly all actives have a fitted effect of over 50% in size
How it was run: (§4)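 HepG2 cells (600/well) mixed with RealTime-Glo MT reagent, settled 5 h at 37 C/5% CO2 before compound addition. Nonlytic NanoLuc luminescence from viable-cell prosubstrate reduction read repeatedly during 40 h treatment at 37 C.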

[10] = qHTS RealTime-Glo MT Cell Viability Assay in HEK293 cells - 16 hour (AID 1224872); also: nearly all actives have a fitted effect of over 50% in size; also: potency is read from the fitted curve at half-maximal effect
How it was run: as §2

[11] = qHTS RealTime-Glo MT Cell Viability Assay in HepG2 cells - 8 hour (AID 1224873); also: nearly all actives have a fitted effect of over 55% in size
How it was run: as §4

[12] = qHTS RealTime-Glo MT Cell Viability Assay in HEK293 cells - 40 hour (AID 1224874); conditions: RealTime-Glo luminescence; max response: stronger effect = lower value; also: nearly all actives have a fitted effect of over 50% in size; also: potency is read from the fitted curve at half-maximal effect
How it was run: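 Real-time viability in HEK293: signal arises when living cells convert a prosubstrate for NanoLuc in the medium, so luminescence tracks viable cell number. Compound (23 nL, DMSO) added 5 h post-seeding; kinetic reads at 0–40 h, 37 C.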

[13] = A CellTox Green Cytotoxicity Assay to monitor cytotoxicity in HEK293 cells - 24 hour (AID 1224875); also: nearly all actives have a fitted effect of over 45% in size
How it was run: as §3

[14] = A CellTox Green Cytotoxicity Assay to monitor cytotoxicity in HepG2 cells - 16 hour (AID 1224876); also: nearly all actives have a fitted effect of over 45% in size
How it was run: (§5)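 Cells and non-lytic dye reagent are dispensed together (600 HepG2 cells/well) and incubated 5 h before DMSO compound transfer. Kinetic fluorescence is then recorded in the same wells during 40 h at 37 C.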

[15] = qHTS RealTime-Glo MT Cell Viability Assay in HepG2 cells - 32 hour (AID 1224877); also: nearly all actives have a fitted effect of over 55% in size
How it was run: as §1

[16] = A CellTox Green Cytotoxicity Assay to monitor cytotoxicity in HepG2 cells - 24 hour (AID 1224878); also: nearly all actives have a fitted effect of over 45% in size
How it was run: as §5

[17] = A CellTox Green Cytotoxicity Assay to monitor cytotoxicity in HepG2 cells - 40 hour (AID 1224879); also: nearly all actives have a fitted effect of over 40% in size
How it was run: as §5

[18] = qHTS assay to identify small molecule agonists of the hypoxia (HIF-1) signaling pathway (AID 1224846; active = well fitted activation curve with a large enough effect in the signal ratio in the repeat runs, not every such curve was filed as active; the % refers to the signal ratio)
How it was run: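 Compounds from the Tox21 10K library, dissolved in DMSO, are tested for induction of a hypoxia response element–controlled beta-lactamase reporter in ME-180 cells. Exposure lasts 17 hrs at 37C after a 5 hr settling period, followed by CCF4-AM FRET substrate.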

[19] = A CellTox Green Cytotoxicity Assay to monitor cytotoxicity in HEK293 cells - 40 hour (AID 1224871); also: nearly all actives have a fitted effect of over 45% in size
How it was run: as §3
% is scaled to controls: 0 for no effect and ±100 for the full control effect.

Thyrotropin receptor (Homo sapiens), sequence (P16473 whole entry, looked up): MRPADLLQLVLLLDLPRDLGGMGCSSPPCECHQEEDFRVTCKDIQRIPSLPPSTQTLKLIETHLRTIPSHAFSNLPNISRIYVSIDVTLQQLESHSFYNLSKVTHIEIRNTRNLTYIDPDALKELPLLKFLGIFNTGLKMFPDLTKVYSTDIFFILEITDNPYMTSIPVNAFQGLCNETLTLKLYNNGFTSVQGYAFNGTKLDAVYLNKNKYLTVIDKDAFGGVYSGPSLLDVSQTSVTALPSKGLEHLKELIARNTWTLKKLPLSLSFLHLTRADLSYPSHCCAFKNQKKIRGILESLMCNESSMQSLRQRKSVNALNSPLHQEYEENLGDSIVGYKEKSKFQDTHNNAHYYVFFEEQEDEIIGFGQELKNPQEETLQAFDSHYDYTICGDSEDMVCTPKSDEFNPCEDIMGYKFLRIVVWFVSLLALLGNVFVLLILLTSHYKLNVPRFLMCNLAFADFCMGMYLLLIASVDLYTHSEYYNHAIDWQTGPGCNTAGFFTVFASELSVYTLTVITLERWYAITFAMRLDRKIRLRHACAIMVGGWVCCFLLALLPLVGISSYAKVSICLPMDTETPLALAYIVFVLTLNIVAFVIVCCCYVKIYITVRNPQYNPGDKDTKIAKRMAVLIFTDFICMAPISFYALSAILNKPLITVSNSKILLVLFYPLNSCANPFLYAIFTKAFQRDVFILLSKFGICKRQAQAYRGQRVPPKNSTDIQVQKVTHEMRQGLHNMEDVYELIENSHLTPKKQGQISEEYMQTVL

CC(=O)CC(c1ccc([N+](=O)[O-])cc1)c1c(O)c2ccccc2oc1=O (configuration not stated)
inactive: Potency [1] | Potency [2] | Potency [3] | Potency [4] | activity change, positive = activation [5] -11.1% [at 42.5 µM] | Potency [6] | Potency [7] | Potency [8] | Potency [9] | Potency [10] | Potency [11] | max response [12] -4.65% | Potency [13] | Potency [14] | Potency [15] | Potency [16] | Potency [17]

OCC1CC=CCC1 (configuration not stated)
inactive: Potency [1] | Potency [2] | outcome [18] | Potency [3] | Potency [6] | Potency [7] | Potency [8] | Potency [9] | Potency [19] | Potency [10] | Potency [11] | max response [12] -1.94% | Potency [13] | Potency [14] | Potency [15] | Potency [16] | Potency [17]

Fc1c(F)c(F)c(Br)c(F)c1F
inactive: Potency [1] | Potency [2] | outcome [18] | Potency [3] | Potency [6] | Potency [7] | Potency [8] | Potency [9] | Potency [19] | Potency [10] | Potency [11] | max response [12] 0.266% | Potency [13] | Potency [14] | Potency [15] | Potency [16] | Potency [17]

CCOC(=O)c1ccccc1OC
inactive: Potency [1] | Potency [2] | outcome [18] | Potency [4] | activity change, positive = activation [5] -0.575% | Potency [6] | Potency [7] | Potency [8] | Potency [9] | Potency [19] | Potency [10] | Potency [11] | max response [12] -4.86% | Potency [13] | Potency [14] | Potency [15] | Potency [16] | Potency [17]

CCCCC(CC)COC(=O)COc1ccc(Cl)cc1C (configuration not stated)
inactive: Potency [1] | Potency [2] | outcome [18] | Potency [3] | Potency [6] | Potency [9] | Potency [19] | Potency [10] | Potency [11] | max response [12] 14.7% | Potency [13] | Potency [14] | Potency [15] | Potency [16] | Potency [17]

COCCOC
active: Potency [2] 4670 nM | Potency [4] 1460 nM | Potency [7] 740 nM | Potency [10] 932 nM | Potency [12] 830 nM
inactive: Potency [1] | outcome [18] | activity change, positive = activation [5] -69.9% | Potency [6] | Potency [8] | Potency [9] | Potency [19] | Potency [11] | Potency [13] | Potency [14] | Potency [15] | Potency [16] | Potency [17]
